Here are results for three molecules from PubChem BioAssay (NCATS).

Each structure is given as a SMILES string. Values joined by “and” are separate entries in the source; they are usually repeats but may differ in a detail not shown here. Equal values may be shown once. Results filed as inconclusive are left out. Active and inactive are the calls of the source. Unless noted, calls come from the whole dose curve; as a rule, active = well fitted curve in the direction sought with a large enough effect; inconclusive = small, poorly fitted or top-dose-only effect, or another doubt; inactive = no such curve, though single readings can be large; an effect the other way counts as inactive or inconclusive.

Experiment [1] is described as follows: AP1 Signaling Pathway (AID 357; active = well fitted curve in either direction with a large enough effect, not every such curve was filed as active;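 note: ME-180 reporter cells stimulated with EGF at its EC50 level; % is set by controls: 0 for no effect and ±100 for the full control effect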). As to conditions: ME-180 AP-1-bla reporter, EGF-induced, beta-lactamase ratio, 5 h. An outline of the steps:
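Cells are seeded overnight, exposed to compound titrations and an EC50 level of EGF for 5 hours at 37 °C, then loaded with CCF4 dye for 2.5 hours. Beta-lactamase activity under the AP-1 element is read as a blue/green ratio.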

Experiment [2] addresses Cytochrome P450 1A2 (Homo sapiens) (UniProt P05177). Kind of experiment: p450-cyp1a2 (AID 410; calls by dose curve; note: potency is the fitted concentration of half-maximal effect;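 for activity change, negative = inhibition: -100% = full effect of reference inhibitor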). An outline of the steps: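 Read-out is luminescence from luciferin produced by CYP1A2 demethylation of Luciferin-ME (100uM, at Km). Detection reagent stopped the 60 min NADPH-dependent reaction; signals were normalized to 57 uM furafylline.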
Experiment [3] in a line: NFAT Signaling Pathway (AID 444; active = well fitted curve in either direction with a large enough effect, not every such curve was filed as active;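 note: carbachol stimulus at about its EC50 of 1 µM final; % is set by controls: 0 for no effect and ±100 for the full control effect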). As to conditions: Jurkat NFAT-bla M1, carbachol, beta-lactamase ratio, 5 h. The essentials:
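Read-out: CCF4 FRET ratio (460 nm/530 nm) after 1 h RT dye loading, used for %activity and AC50 from titration series. Cells: Jurkat NFAT-β-lactamase/M1 line, treated with compound plus 1 uM carbachol for 5 h, 37 °C.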

Experiment [4] can be described thus: Stat Signaling Pathway (AID 446; active = well fitted curve in either direction with a large enough effect, not every such curve was filed as active;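 note: ME-180 cervical cancer cells given 40 pM IL-6 alongside compound; SIE-controlled beta-lactamase reporter measured as 460/530 nm FRET emission ratio; % is set by controls: 0 for no effect and ±100 for the full control effect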). Conditions: ME-180 (cervical carcinoma) SIE beta-lactamase reporter, IL-6 stimulated, 5 h. The essentials: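 Normalization used AC90 stimulation (300 pM IL-6) and AC90 inhibition (125 nM pan-JAK inhibitor at 40 pM IL-6). The underlying signal is SIE-driven beta-lactamase in ME-180 cells after 5 h IL-6 exposure with compound.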
The target in experiment [5] is Glucocorticoid receptor (Homo sapiens) (UniProt P04150). Kind of experiment: GR-GFP Redistribution (AID 450;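 active = compounds whose dose series gives a full or clear partial fitted curve of increased nuclear translocation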; note: potency is the fitted concentration of half-maximal effect). As to conditions: U2OS GR-GFP nuclear translocation, laser cytometry, 2 h.
Glucocorticoid receptor (Homo sapiens), sequence (P04150 whole entry, looked up, the tested form may be a part): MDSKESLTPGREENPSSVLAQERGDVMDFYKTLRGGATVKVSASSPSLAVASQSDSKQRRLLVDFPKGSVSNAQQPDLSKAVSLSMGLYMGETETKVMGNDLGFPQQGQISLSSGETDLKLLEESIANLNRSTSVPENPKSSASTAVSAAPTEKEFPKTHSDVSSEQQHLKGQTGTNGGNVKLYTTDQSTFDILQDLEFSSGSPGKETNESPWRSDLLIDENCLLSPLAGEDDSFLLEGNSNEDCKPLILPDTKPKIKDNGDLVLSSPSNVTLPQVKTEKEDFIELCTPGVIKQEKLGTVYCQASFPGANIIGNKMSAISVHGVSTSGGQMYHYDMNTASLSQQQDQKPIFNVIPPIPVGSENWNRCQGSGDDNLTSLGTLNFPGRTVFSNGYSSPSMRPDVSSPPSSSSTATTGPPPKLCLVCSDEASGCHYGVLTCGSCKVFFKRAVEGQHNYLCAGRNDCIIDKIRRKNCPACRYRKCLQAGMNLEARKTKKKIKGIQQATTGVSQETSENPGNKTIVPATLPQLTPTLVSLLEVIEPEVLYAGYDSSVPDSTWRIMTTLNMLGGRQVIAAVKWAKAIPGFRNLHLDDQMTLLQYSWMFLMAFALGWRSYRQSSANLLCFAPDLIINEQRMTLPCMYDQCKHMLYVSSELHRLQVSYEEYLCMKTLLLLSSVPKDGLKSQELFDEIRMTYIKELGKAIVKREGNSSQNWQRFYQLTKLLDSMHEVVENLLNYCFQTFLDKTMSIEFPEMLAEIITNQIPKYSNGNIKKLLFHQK
Experiment [6] has the same target. Kind of experiment: GR-EFC Redistribution (AID 451; calls by dose curve; note: potency is the fitted concentration of half-maximal effect). Conditions: CHO-K1 GR-EFC translocation, beta-gal luminescence, 2 h. An outline of the steps: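 Translocation of GR-ED fusion to nuclear EA restores b-gal, read by luminescence after 1 h room-temperature detection. Engineered CHO-K1 biosensor cells, 1,000/well, exposed 2 h at 37 C to titrations up to 46 uM final.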

Experiment [7] has as its target Mitogen-activated protein kinase 10 (Mus musculus) (UniProt Q61831). Description: JNK3 AlphaScreen Assay (AID 530; active = well fitted curve in either direction with a large enough effect, not every such curve was filed as active;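 note: kinase came from lysate of stimulated human HepG2 cells; signal reports phosphorylation of biotinylated GST-cJun 1-79 at Ser73 with 10 µM ATP; % is set by controls: 0 for no effect and ±100 for the full control effect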). The essentials:
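Kinase buffer: 20 mM Tris-HCl pH 7.6, 10 mM MgCl2, 1 mM DTT, 0.1 mM Na3VO4, 0.01% Tween-20; ATP 10 uM. Substrate biotin-GST-cJun(1-79), enzyme from activated HepG2 lysates. Detection by Ser73 phospho-antibody AlphaScreen.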
In general terms: Bead proximity is the source of the signal in Alpha formats.

In experiment [8] the target is 3',5'-cyclic-AMP phosphodiesterase 4B (Homo sapiens) (UniProt Q07343). Description: qHTS Assay for Inhibitors of PDE-IV (AID 607; active = well fitted activation curve with a large enough effect in the main read-out, with a control signal flat, not every such curve was filed as active; note: % of control where 0% means no effect). An outline of the steps:
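HEK293 ACTOne cells with CNG channel (1000/well), endogenous PDE4; membrane potential dye, compounds up to 22.9 uM final. Fluorescence Ex 535/Em 590; RO 20-1724 (100 uM final) as reference.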
(In general: Quantitative high-throughput screening tests each substance at several concentrations.)

Experiment [9] is described as follows: qHTS Assay for Lipid Storage Modulators (AID 1519; calls by dose curve). As to conditions: Drosophila S3 cells, BODIPY lipid droplet/cell ratio, laser cytometry, cells loaded with oleic acid; for activity change, negative = inhibition: at 25.7 µM (top of the series). An outline of the steps:
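Cells seeded at 5,000 per well were treated with compounds over a concentration series and loaded with oleic acid (400 uM, as added). Lipid droplet fluorescence (488 nm excitation, 500-530 nm channel) was read by laser-scanning cytometry and normalized to 20 uM Triacsin C.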

Experiment [10] concerns the target ATP-dependent 6-phosphofructokinase (Trypanosoma brucei brucei) (UniProt O15648). Description: qHTS Assay to Find Inhibitors of T. brucei phosphofructokinase: hit validation (AID 492961). An outline of the steps: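 Measures ADP output of PFK (1.25 nM) at 0.1 mM ATP, 0.5 mM F6P, pH 8.0 TEA buffer with 5 mM MgCl2. No-enzyme wells define full inhibition; uninhibited enzyme wells define zero.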

The target in experiment [11] is Ubiquitin carboxyl-terminal hydrolase 1 (Homo sapiens) (UniProt O94782). Description: Inhibitors of USP1/UAF1: Pilot qHTS (AID 504865).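 Note: rhodamine fluorescence freed from ubiquitin-rhodamine substrate followed over time; top concentration of the series differs between compounds; % is set by controls: 0 for no effect and ±100 for the full control effect; nearly all actives have a fitted effect of over 35% in size.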 An outline of the steps: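 Enzyme-free wells gave the negative control, while test wells held 1nM USP1/UAF1 preincubated with compound for 15 min at room temperature. Ub-Rho at 150nM final started the reaction, and fluorescence at 480/540 nm was recorded kinetically.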
Ubiquitin carboxyl-terminal hydrolase 1 (Homo sapiens), sequence (O94782 whole entry, looked up): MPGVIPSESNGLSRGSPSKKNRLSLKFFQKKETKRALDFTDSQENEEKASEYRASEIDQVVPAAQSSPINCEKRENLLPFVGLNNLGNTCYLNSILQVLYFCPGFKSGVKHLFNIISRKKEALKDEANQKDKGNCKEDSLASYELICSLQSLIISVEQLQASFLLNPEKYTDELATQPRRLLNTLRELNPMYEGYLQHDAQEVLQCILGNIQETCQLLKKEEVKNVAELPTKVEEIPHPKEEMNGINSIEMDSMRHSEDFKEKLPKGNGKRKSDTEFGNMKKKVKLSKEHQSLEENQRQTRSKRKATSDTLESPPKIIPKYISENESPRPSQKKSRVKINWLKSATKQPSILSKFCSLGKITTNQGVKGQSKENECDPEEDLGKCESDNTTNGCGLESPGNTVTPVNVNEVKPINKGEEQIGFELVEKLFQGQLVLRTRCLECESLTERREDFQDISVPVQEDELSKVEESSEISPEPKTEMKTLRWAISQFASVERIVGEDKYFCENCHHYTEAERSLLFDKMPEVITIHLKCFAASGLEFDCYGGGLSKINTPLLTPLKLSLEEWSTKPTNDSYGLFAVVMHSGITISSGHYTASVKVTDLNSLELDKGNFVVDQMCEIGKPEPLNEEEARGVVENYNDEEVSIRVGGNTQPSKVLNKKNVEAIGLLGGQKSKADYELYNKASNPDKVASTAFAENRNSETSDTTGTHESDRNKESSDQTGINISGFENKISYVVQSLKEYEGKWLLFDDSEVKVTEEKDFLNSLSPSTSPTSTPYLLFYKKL

Experiment [12] deals with Luciferin 4-monooxygenase (Photinus pyralis) (UniProt P08659). Kind of experiment: Biochemical firefly luciferase enzyme assay for NPC (AID 624030).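 Note: purified P. pyralis luciferase at 10 nM with luciferin and ATP substrate; 0% = DMSO and -100% = full luciferase inhibition by PTC124 control; nearly all actives have a fitted effect of over 70% in size.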 An outline of the steps:
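Direct inhibition of firefly luciferase enzyme (10 nM final, 50 mM Tris Acetate) assessed by luminescence within 5 minutes. Percent activity scaled between DMSO and PTC124 positive control, with concentration-effect curves classified by fit quality and response.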

Experiment [13] in a line: qHTS profiling for inhibitors of Plasmodium falciparum proliferation (AID 504749).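 Note: 0% = DMSO vehicle and full inhibition = artemisinin control; nearly all actives have a fitted effect of over 60% in size.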 As to conditions: P. falciparum in erythrocytes, SYBR Green DNA, 72 h. The essentials:
(§1)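 In a 72 h erythrocytic culture (37 C, humidified, 5% CO2) at 2.5% hematocrit and 0.3% starting parasitemia, compounds were tested; SYBR Green I in detergent lysis buffer stained parasite DNA overnight.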

Another experiment deals with AS120. Described as above. As to conditions: P. falciparum in erythrocytes, SYBR Green DNA, 72 h; series mostly up to 28.7 µM. The essentials: as §1
The next experiment concerns CP238. The description is as above. As to conditions: P. falciparum in erythrocytes, SYBR Green DNA, 72 h; series mostly up to 12.8 µM. An outline of the steps: as §1
The next experiment deals with CP265. The experiment is described as above. As to conditions: P. falciparum in erythrocytes, SYBR Green DNA, 72 h; series mostly up to 12.8 µM. The essentials:
as §1

For the next experiment, the system named is FAB9. Described as above. As to conditions: P. falciparum in erythrocytes, SYBR Green DNA, 72 h; series mostly up to 12.8 µM. An outline of the steps: as §1
Experiment [14] concerns the target Pyruvate kinase (Leishmania mexicana) (UniProt Q27686). Kind of experiment: qHTS Validation Assay for Inhibitors of Leishmania Mexicana Pyruvate Kinase (AID 945).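 Note: 0% = DMSO only neutral control wells.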 The essentials: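 Eight-point qHTS titrations in triplicate, data normalized to DMSO neutral control. Reaction: 0.2 nM LmPYK E451W mutant, 0.5 mM PEP, 0.1 mM ADP, 7 mM MgCl2, pH 7.2, one hour at room temperature; luminescent ATP detection.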

Experiment [15] addresses Alpha-galactosidase A (Homo sapiens) (UniProt P06280). Kind of experiment: Counterscreen for Glucocerebrosidase Inhibitors: qHTS Assay for Human alpha-Galactosidase at pH 4.5 (AID 992). Note: 0% is about no effect. An outline of the steps:
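Steps: enzyme (2 nM final), then compound across 0.7 nM to 77 uM, then 80 uM fluorogenic galactopyranoside substrate; incubate 20 min at room temperature; quench at pH 10; measure fluorescence at 365/440 nm.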
On the technique in general: The purpose of a counterscreen is to sort out artefacts and off-target activity.

The target in experiment [16] is alpha-glucosidase (Oryza sativa, rice) (UniProt Q653V4). Kind of experiment: Counterscreen for Glucocerebrosidase Inhibitors: qHTS Assay for Rice alpha-Glucosidase at pH 5.0 (AID 997).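 Note: 0% = full activity with enzyme and -100% = basal without enzyme.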 The essentials: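 Endpoint fluorogenic assay at pH 5.0: compounds (0.7 nM to 77 uM) titrated against 4 nM rice enzyme and 400 uM 4-MU-alpha-glucoside for 20 min at room temperature; NaOH/glycine stop, read ex 365/em 440 nm, Hill-fitted AC50.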

Where [17] appears, read: at 7.69 µM (top of the series) unless noted.
[18] abbreviates: measured here: cell count channel max response.
Where [19] appears, read: measured here: lipid channel max response.
The mark [20] stands for this setting: at 12.8 µM (top of the series), parasite line A.
Where [21] appears, read: at 12.8 µM (top of the series), parasite line B.

Luciferin 4-monooxygenase (Photinus pyralis), sequence (P08659 whole entry, looked up): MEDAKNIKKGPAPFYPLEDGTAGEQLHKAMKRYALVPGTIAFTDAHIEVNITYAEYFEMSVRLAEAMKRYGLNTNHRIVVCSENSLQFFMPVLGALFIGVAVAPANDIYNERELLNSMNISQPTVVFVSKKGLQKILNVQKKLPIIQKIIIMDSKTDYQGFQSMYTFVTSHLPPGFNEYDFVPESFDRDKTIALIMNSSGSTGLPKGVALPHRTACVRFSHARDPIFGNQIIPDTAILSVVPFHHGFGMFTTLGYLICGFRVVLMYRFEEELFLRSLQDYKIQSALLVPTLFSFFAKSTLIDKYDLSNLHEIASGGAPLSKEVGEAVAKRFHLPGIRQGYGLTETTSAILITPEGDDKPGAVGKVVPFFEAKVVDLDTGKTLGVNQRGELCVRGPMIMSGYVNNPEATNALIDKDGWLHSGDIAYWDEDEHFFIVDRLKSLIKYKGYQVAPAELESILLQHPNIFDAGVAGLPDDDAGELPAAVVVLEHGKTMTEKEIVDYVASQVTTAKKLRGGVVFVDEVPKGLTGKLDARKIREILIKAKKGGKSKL
ATP-dependent 6-phosphofructokinase (Trypanosoma brucei brucei), sequence (O15648 whole entry, looked up): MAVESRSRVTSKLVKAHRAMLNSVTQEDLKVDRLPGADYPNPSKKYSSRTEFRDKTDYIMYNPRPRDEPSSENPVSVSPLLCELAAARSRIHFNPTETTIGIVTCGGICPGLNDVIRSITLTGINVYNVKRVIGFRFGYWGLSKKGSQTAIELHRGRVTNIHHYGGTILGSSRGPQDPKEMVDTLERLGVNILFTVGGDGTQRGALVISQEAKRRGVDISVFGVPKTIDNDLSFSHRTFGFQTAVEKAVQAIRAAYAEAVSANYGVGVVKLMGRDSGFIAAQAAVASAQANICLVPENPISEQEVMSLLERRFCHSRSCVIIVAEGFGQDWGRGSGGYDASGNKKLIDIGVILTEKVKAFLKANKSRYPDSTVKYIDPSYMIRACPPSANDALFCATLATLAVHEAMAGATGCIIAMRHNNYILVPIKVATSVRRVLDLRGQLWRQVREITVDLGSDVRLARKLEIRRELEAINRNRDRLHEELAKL
3',5'-cyclic-AMP phosphodiesterase 4B (Homo sapiens), sequence (Q07343 whole entry, looked up): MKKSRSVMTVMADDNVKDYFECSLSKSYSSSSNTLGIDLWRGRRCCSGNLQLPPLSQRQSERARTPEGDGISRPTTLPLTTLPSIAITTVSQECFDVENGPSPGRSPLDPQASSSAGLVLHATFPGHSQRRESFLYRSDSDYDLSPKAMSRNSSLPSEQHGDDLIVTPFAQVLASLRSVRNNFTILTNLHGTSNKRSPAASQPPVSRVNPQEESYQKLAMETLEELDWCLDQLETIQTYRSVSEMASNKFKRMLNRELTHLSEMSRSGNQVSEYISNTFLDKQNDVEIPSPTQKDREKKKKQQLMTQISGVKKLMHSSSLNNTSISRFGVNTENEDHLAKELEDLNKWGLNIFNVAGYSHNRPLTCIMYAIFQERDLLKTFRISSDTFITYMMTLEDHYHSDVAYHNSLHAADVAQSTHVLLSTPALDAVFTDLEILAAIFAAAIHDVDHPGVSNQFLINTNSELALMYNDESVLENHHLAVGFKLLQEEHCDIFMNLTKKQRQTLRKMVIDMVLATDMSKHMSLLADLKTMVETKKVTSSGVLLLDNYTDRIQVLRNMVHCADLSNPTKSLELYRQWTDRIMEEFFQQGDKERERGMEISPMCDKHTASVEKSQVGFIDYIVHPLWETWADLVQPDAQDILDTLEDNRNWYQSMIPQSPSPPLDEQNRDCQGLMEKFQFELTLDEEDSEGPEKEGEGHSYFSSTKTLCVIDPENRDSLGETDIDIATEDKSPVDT
Cytochrome P450 1A2 (Homo sapiens), sequence (P05177 whole entry, looked up): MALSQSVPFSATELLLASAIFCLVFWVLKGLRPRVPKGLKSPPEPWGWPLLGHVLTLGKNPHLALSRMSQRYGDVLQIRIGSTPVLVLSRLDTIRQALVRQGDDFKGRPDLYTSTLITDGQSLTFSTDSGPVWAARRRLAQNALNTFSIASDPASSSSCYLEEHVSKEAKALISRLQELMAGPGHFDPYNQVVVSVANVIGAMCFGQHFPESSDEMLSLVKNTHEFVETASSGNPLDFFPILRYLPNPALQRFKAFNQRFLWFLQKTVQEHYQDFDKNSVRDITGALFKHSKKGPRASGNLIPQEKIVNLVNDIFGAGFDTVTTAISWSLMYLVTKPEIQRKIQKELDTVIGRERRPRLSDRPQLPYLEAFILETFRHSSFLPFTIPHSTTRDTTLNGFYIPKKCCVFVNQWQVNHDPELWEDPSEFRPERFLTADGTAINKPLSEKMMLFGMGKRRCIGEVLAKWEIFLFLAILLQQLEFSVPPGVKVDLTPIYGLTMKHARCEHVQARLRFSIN
Pyruvate kinase (Leishmania mexicana), sequence (Q27686 2-499 E452W): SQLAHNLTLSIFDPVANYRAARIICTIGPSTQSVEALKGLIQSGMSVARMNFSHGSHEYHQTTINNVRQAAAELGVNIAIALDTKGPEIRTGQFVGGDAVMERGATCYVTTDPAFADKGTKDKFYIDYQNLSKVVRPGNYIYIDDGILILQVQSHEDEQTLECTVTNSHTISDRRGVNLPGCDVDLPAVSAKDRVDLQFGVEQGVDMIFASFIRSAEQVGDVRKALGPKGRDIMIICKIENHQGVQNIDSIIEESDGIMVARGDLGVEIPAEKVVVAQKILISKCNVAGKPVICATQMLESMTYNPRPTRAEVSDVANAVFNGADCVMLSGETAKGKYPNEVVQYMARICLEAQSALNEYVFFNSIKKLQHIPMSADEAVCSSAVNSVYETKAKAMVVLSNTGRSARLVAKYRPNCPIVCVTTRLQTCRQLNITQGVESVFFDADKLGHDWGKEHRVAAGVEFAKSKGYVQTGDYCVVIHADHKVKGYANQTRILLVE
Alpha-galactosidase A (Homo sapiens), sequence (P06280 whole entry, looked up): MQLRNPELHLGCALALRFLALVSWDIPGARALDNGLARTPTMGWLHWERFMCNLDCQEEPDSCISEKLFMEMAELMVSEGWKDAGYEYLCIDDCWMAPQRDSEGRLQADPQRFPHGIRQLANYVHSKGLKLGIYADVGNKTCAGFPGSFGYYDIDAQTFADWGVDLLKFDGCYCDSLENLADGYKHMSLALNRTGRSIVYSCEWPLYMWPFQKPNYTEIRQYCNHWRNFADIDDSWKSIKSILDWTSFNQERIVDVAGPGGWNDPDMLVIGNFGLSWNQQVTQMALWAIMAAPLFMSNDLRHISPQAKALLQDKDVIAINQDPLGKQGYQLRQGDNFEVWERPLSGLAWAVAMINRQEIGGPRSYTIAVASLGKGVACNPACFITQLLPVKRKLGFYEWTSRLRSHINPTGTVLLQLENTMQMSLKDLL

As to `CCN1C(=O)N[C@@H](c2ccccc2)C1=O`, the activity change, negative = inhibition in [1] (setting [17]) is -1.74% [at 17.2 µM] (inactive); in experiment [3] (setting [17]), 1.96% [at 17.2 µM] (inactive); in experiment [9], -2.13% (inactive). Further, the Potency entry (in experiment [2]; in experiment [7]; in [8]; in experiment [11]; with AS120; in the experiment on CP238) was “inactive” in each case. For the same molecule, the Potency result in the experiment with CP265 and in the experiment on FAB9 was “inactive” each time. In addition, the activity, negative = inhibition in experiment [4] (setting [17]) is -21.2% [at 17.2 µM] (inactive); in [13] (setting [20]) it was -3.65% (inactive); in experiment [13] (setting [21]), 13.5% (inactive). In addition, the Potency in experiment [5] and in experiment [6] was > 20.6 µM (inactive) throughout. Also, the max response in experiment [9] (setting [18]) is -10.1%; in experiment [9] (setting [19]) it was -9.51%. Also, the molecule was classed as inactive in experiment [10] and in experiment [12].
Consider `COCCc1ccc(OC[C@H](O)CNC(C)C)cc1`, for which the activity change, negative = inhibition in experiment [1] (at 17.2 µM (top of the series)) is 15.8% (inactive); in [1] (at 38 µM (top of the series)) it was 13.6% (inactive); in experiment [3] (at 17.2 µM (top of the series)), 1.88% (inactive); in experiment [3] (at 38 µM (top of the series)), -1.17% (inactive); in experiment [9] it was 1.2% (inactive). The activity, negative = inhibition in experiment [4] (at 17.2 µM (top of the series)) is -1.97% (inactive); in experiment [4] (at 38 µM (top of the series)) it was 13.4% (inactive); in experiment [13] (at 28.7 µM (top of the series), parasite line A), 13.1% (inactive); in experiment [13] (at 28.7 µM (top of the series), parasite line B), 3.39% (inactive). The Potency in experiment [5] is > 46 µM (inactive) and > 20.6 µM (inactive); in experiment [6], > 46 µM (inactive) and > 20.6 µM (inactive). Moreover, the Potency result (in experiment [7]; in [8]; in experiment [11]; in the experiment on AS120; with CP238; in the experiment on CP265) was “inactive” in each case. Moreover, the Potency result in the experiment with FAB9 is “inactive”. Further, the result in experiment [14], in [15], in [16], in experiment [10] and in experiment [12] was inactive. In addition, the max response in experiment [9] (setting [18]) was 10.9%; in [9] (setting [19]), 11.2%.
Turning to `COc1ccccc1OC[C@H](O)COC(N)=O`, the activity change, negative = inhibition was -6.22% [at 17.2 µM] (inactive) in experiment [1] (setting [17]), -5.33% [at 17.2 µM] (inactive) in experiment [3] (setting [17]) and 1.49% (inactive) in [9]. For the same molecule, the results for the Potency in experiment [2], in experiment [5] and in experiment [6] were 10 µM (active), > 20.6 µM (inactive) and > 20.6 µM (inactive), respectively. The activity, negative = inhibition in [4] (setting [17]) is 10.4% [at 17.2 µM] (inactive); in [13] (setting [20]), 3.95% (inactive); in experiment [13] (setting [21]), 18.1% (inactive). Besides, the Potency result (in experiment [7]; in experiment [8]; in experiment [11]; in the experiment on AS120; in the experiment with CP238; in the experiment on CP265) was “inactive” each time. Further, in the experiment on FAB9, the Potency entry was “inactive”. The values for the max response in experiment [9] (setting [18]) and in [9] (setting [19]) were -1.12% and 2.55%, respectively. Also, the outcome in experiment [10] and in experiment [12] was inactive.
